In PubChem BioAssay AID1022 (Emory University Molecular Libraries Screening Center, 2008):
In all, about 220,000 compounds went through this assay and about 3,300 (1.5%) were called active. This is one part of a sample in which actives are shown more often than they occur.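 How the source made its calls: active means compounds that cut the protein-peptide binding signal by more than 50% relative to plate controls in a single-dose test; inactive means the rest.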

molecular target: Induced myeloid leukemia cell differentiation protein Mcl-1 (Homo sapiens) (UniProt Q07820); test: Mcl-1/Noxa binding inhibitors, primary screen, biochemical, TR-FRET, 1536-well (AID 1022); settings: TR-FRET Mcl-1/Noxa peptide binding, 2 h; at 21.7 µM; active compounds read high;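 further: His-tagged Mcl-1 with rhodamine Noxa BH3 peptide and terbium anti-His antibody; 0% = Mcl-1 plus Noxa peptide wells and 100% = peptide-only wells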
Sequence (Q07820 whole entry, looked up): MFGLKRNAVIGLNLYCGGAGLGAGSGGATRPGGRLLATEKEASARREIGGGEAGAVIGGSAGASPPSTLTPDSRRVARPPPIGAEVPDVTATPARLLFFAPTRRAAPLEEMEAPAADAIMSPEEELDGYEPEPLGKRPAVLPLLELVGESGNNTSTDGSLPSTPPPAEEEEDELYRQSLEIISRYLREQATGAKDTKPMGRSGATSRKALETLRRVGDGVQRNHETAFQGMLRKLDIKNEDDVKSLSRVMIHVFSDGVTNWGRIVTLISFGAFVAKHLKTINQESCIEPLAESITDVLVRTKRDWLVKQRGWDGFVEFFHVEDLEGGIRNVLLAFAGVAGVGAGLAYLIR

inhibition, active:
NC(=O)c1c(Nc2nc3c(F)cccc3s2)sc2c1CCCC2 94.4%
N#CC1=C(N)Oc2c(sc3ccccc23)C1c1ccco1 (centres undefined) 51.5%
O=[N+]([O-])c1cc(S(=O)(=O)Nc2cccc(Cl)c2)ccc1N=Nc1c(O)[nH]c2ccccc12 71.3%
Cc1cc(-c2n[nH]c(=S)n2/N=C/C(Br)=C/c2ccccc2)n[nH]1 59.6%
CCN(CC)N=Nc1cccc(NC(C)=O)c1 52.4%
Cc1nc(-c2ccc(Cl)cc2)sc1C(=O)CBr 61%
CN(C)S(=O)(=O)c1cccc(-c2nn(-c3ccccc3)cc2/C=C2\SC(=S)N(CC(=O)O)C2=O)c1 74.1%
C=CCn1c2ccccc2c2nnc(SCc3[nH]c(=O)[nH]c3C(=O)CCCCC(=O)OCC)nc21 52.5%
Cn1c2ccccc2c(=O)c2c(=O)n(Cc3ccco3)c(COc3ccccc3)nc21 60%
Cc1cc(OCC(=O)NC2CCN(C)CC2)ccc1[N+](=O)[O-] 55.3%
Cc1cc(=O)n2[nH]c(-c3sccc3-n3c(C)ccc3C)cc2n1 50.6%
O=C(OCC1O[C@@H](OC(=O)c2cc(O)c(O)c(O)c2)[C@@H](OC(=O)c2cc(O)c(O)c(O)c2)[C@@H](OC(=O)c2cc(O)c(O)c(O)c2)[C@@H]1OC(=O)c1cc(O)c(O)c(O)c1)c1cc(O)c(O)c(O)c1 (some centres undefined) 114%
Cc1nn(CC(=O)Nc2ccc(N(C)C)cc2)c(C)c1[N+](=O)[O-] 73.9%
COc1cc2c(cc1O)[C@H](Cc1ccc(Oc3cc(C[C@@H]4NCCc5cc(OC)c(O)cc54)ccc3O)cc1)NCC2 64.4%
COc1ccc(NC(=S)NCC2CCN(c3ccc(OC)cc3)C2)cc1 (centres undefined) 67.3%
O=[N+]([O-])c1cc(Cl)cc(/C=N/NC(=S)Nc2cc(S(=O)(=O)N3CCOCC3)ccc2Cl)c1O 100%
COc1ccccc1C1=Nc2cccc3cccc(c23)N1 75.8%
O=C(Nc1ccc(Cl)cc1)Nc1nnc(/C=C/c2ccccc2)s1 91.2%

inhibition, inactive:
CCN(CC)C(=O)CSc1nc2ccccc2o1 7.79%
Cc1ccc(C(=O)Cn2cc([N+](=O)[O-])nc2C)cc1 -26.9%
COc1cccc(OC)c1CN(C)C(=O)c1cnccc1C(F)(F)F -21.5%
CC(C)(C)c1ccc(/C=C2\Oc3c(ccc(O)c3CN3CCN(CCO)CC3)C2=O)cc1 23.9%
CC(=O)Nc1ccc(NC(=S)NC(=O)/C=C/c2ccccc2)cc1 3.86%
CCOC(=O)c1sc2nc(CSc3ccccc3)[nH]c(=O)c2c1C -3.55%
Cc1ccc(Cn2c(NC(=O)c3ccco3)nc3ccccc32)cc1 1.28%
CCN(/N=C/c1ccccc1)c1cc(=O)n(C)c(=O)[nH]1 21%
O=C(Cn1nnc(-c2ccccc2)n1)NCc1ccccc1 -34.6%
Cc1nnc(SCC(=O)N/N=C/c2cn(-c3ccccc3)nc2-c2ccc(F)cc2)n1-c1ccccc1 -13.4%
CN(C(=O)Nc1ccc(Cl)cc1)n1cnc2ccccc2c1=O -0.02%
COc1ccc(C)cc1Nc1nc(-c2c(C)[nH]c3ccccc23)cs1 12.8%
CCCCNC(=O)OCCSCCS(=O)(=O)c1ccc(Cl)cc1 -6.78%
O=C(O)CC1=C(Nc2ccccc2)C(=O)N(c2ccccc2)C1c1ccc(Cl)cc1 (centres undefined) -6.85%
NC1=NC(=O)S/C1=C\c1ccc(O)cc1 12.7%
Cc1ccc(N2NC(=O)/C(=C/C=C/c3ccco3)C2=O)cc1C 6.33%
CC(CO)(CO)NC(=O)c1ccc(=O)[nH]n1 4.69%
CC(NC(=S)NNS(=O)(=O)c1ccc(C(C)(C)C)cc1)c1ccccc1 (centres undefined) -17.7%
CC1=CC(C)(C)NC(=S)N1NC(=O)c1ccccc1Cl 5.81%
O=C(NCc1ccccn1)c1cc(Br)ccc1Cl 15.5%
N#C/C(=C\N1CCOCC1)S(=O)(=O)c1ccc(Cl)cc1 -9.31%
CCN(CC)c1ccc(/C=N/NC(=O)c2cnccn2)c(O)c1 15.6%
Cc1ccc(CN(C)CC(=O)Nc2cccc([N+](=O)[O-])c2)o1 -9.25%
Cc1cccc(N=C2NC(=O)/C(=C/c3cn(C)c4ccccc34)S2)c1 4.96%
Cc1ccc(S(=O)(=O)NNC(=S)NC(C)(C)C)cc1 -14.3%
CN1CCN(CCNC(=O)Nc2ccc([N+](=O)[O-])cc2)CC1 6.06%
COc1ccc(NC(=S)NCCN2CCC(C)CC2)cc1 19.6%
COc1ccc(OC)c(C(=O)c2ccc(Cl)cc2)c1 6.99%
COc1ccc(-c2cn(-c3ccc(OC)cc3)c(=S)[nH]2)cc1 11.3%
CCc1ccc(NC(=O)N[C@H](C(=O)O)C(C)CC)cc1 (some centres undefined) 16.4%
CSc1sc(C(=O)NNC(=O)c2ccc(Cl)cc2)c2c1C=CCC2 0.01%
O=C(Cc1cccs1)Nc1nnc(C2CC2)s1 -2.68%
Cc1nc2ccccc2nc1N/N=C/c1ccc(O)cc1O -26.1%
O=C(NCCc1c[nH]c2ccc(Cl)cc12)c1ccc([N+](=O)[O-])cc1 27.8%
Cc1ccc(C)c2[nH]c(=O)c(CN(Cc3cccnc3)C(=S)NCc3ccco3)cc12 4.29%
Nc1ncc(-c2cc3ccccc3oc2=O)s1 21.7%
CCCc1nc2oc3c(=O)[nH]cnc3c2c2c1COC(C)(C)C2 -3.33%
COc1ccc(Nc2cc(Cl)ccc2C(=O)O)cn1 11%
Nc1nnn(CC(=O)N/N=C/c2ccccc2)n1 -7.14%
Cc1ccc(C(=O)Nc2cccc3ncccc23)cc1[N+](=O)[O-] 10.6%
C=CC1C(OC2OC(CO)C(O)C(O)C2O)OC=C(C(=O)OC)C1CC1CC(=O)CC(CC(=O)CCc2ccc(O)cc2)O1 (centres undefined) 18.5%
Cc1ccc(SCC(=O)c2sc(-c3ccccc3)nc2C)cc1 12%
C/C(=N\NC(=O)c1cccnc1)c1ccc(-c2ccccc2)cc1 2.98%
NC(N)=N/N=C/c1ccc(Cl)c([N+](=O)[O-])c1 8.52%
COc1cc(/C=N/NC(=O)c2cc(C)n(-c3ccc(F)cc3)c2C)cc(OC)c1O 47.1%
Cc1ccc(S(=O)(=O)c2ccc(Cl)cc2)cc1S(=O)(=O)NC(C(=O)O)C(C)C (centres undefined) 24%
C/C=C(/C)C(=O)Nc1cccc(C2=NOC3(C2)C[C@@H](C(N)=O)N(C(=O)C2(C)CC2)C3)c1 (some centres undefined) 10.3%
COC(=O)N(NC(=O)C(O)(C(C)C)C(C)C)c1ccccc1 -6.13%
COc1ccc2c(c1)C(=C(C#N)C#N)C(=O)N2CCc1ccccc1 -4.33%
CCC(CC)C(=O)Nc1ccc(S(=O)(=O)Nc2nccs2)cc1 -30.3%
Cc1ccc(/C=C/C(=O)Nc2cc(S(=O)(=O)N3CCCCCC3)ccc2OCC(F)(F)F)o1 22.8%
O=C(Nc1ccccc1)O/N=C1/CCCc2occc21 6.55%
Cn1c(SCC(=O)N2CCOCC2)nnc1-c1ccc2ncccc2c1 -9.25%
CCOc1cccc(/C=N/N2C(=O)CSC2=S)c1O 37.8%
Cc1ccc2cc(/C=N/NC(=O)[C@@H]3CCCN3)c(Cl)nc2c1 5.95%
COc1ccc(Cn2c(O)c(/C=C3/C=CC=N3)c(=O)[nH]c2=O)cc1 25%
COc1ccc(OC)c(C(c2nnnn2C(C)(C)C)N2CCc3ccccc3C2)c1 (centres undefined) 23.3%
Fc1ccccc1N=C1Nc2cccc3cccc1c23 16.1%
Cc1ccc(C)c(SCc2nc3sc(C(=O)O)c(C)c3c(=O)[nH]2)c1 7.18%
CCNC(=O)CCc1nc(-c2ccc(C)cc2)no1 -1.4%
Cc1c(NC(=O)/C=C/C(=O)O)cccc1[N+](=O)[O-] -3.3%
CCC(=O)N1CCCc2ccccc21 -6.7%
CCN(CC)C(=O)c1ccc(O)c(OC)c1 4.61%
COc1ccccc1/C=C/C=N/NC(=O)CN1CCN(Cc2ccccc2)CC1 0.78%
COc1ccccc1Cn1c(CO)nc2ccccc21 7.12%
O=C(CSCC(=O)Nc1cccc([N+](=O)[O-])c1)Nc1ccccc1 -8.73%
O=C(Nc1ccccc1)Nc1nnc(COc2ccccc2F)s1 23.7%
CC(C)CCN1NC2(CCC(C)CC2)NC1=S (centres undefined) 10.8%
S=c1[nH]nc(-c2ccccc2)n1/N=C/c1c[nH]c2ccccc12 13.7%
O=C(c1ccco1)N1CCN(CCOc2ccccc2)CC1 10.5%
CC/C=C/C(=O)N1CC2(CC(c3cccc(NC(=O)CC)c3)=NO2)C[C@H]1C(N)=O (some centres undefined) -7.66%
Cc1oc(C(N)=O)cc1COc1ccc(C(N)=O)cc1 7.05%
CN(C)/C=C(/C(=O)c1ccc(Cl)c(Cl)c1)c1nnnn1-c1ccccc1 -12.2%
N/C(=N\S(=O)(=O)c1ccc(Cl)cc1)N1CCOCC1 -2.49%
CC(NC(=S)Nc1ccccc1)C(c1cccs1)N1CCOCC1 (centres undefined) -2.6%
Nc1ccc(N=Nc2ccccc2Cl)c(N)n1 10.8%
